IDH1 R132H inh – human IDH1 R132H inhibition. O75874. IDH1-R132H enzyme, NADPH consumption, diaphorase/resazurin fluorescence. Potency, µM (titrated, usually from 76.6 µM), for the others: at the highest dose activity change, negative = inhibition, usual class: inhibitors. 390,000 compounds, 0.093% hits. AID 602179; further: on the % scale 0 is the no-effect control and ±100 the full control effect; nearly all actives have a fitted effect of over 65% in size
Target sequence (O75874 whole entry R132H, stated change not applied): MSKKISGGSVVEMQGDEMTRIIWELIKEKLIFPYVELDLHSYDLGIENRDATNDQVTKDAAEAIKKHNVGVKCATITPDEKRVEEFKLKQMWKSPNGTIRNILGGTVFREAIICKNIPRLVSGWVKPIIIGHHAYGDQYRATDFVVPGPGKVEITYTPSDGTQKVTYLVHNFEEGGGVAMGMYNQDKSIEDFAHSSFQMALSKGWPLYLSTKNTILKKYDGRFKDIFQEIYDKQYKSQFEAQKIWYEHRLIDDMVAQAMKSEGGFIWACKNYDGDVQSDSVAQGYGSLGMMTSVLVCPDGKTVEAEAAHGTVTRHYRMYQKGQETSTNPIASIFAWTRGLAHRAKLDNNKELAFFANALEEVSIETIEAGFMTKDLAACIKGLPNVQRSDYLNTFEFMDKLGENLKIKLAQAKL
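IDH1-R132H (0.5 ug/mL dispensed) in pH 7.5 Tris buffer was preincubated 30 min with compound, then given a substrate mix of 0.016 mM NADPH and 2 mM alpha-KG for 80 min at room temperature; remaining NADPH was read by diaphorase/resazurin fluorescence.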
Nrf2 ARE act – activates Nrf2 signaling | 410,000 compounds, 0.31% hits | AREc32 ARE-luciferase reporter (MCF7-derived line), luminescence, 24 h | AID 624171 | Potency, µM (highest dose often 46.1 µM), without a hit: at the top dose activation, hits mostly activators; further: % of control where 0% means no effect; nearly all actives have a fitted effect of over 65% in size
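Nrf2 activation is followed as ARE-luciferase induction in the AREc32 line after one day of compound treatment; luminescence is read with Steady-Glo.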
ELG1 repair inh – ELG1-dependent DNA repair inhibition | HEK293T ELG1-luciferase reporter, luminescence, 16 h; DNA damage induced by 5-fluorouridine | Potency, µM (highest dose often 46.1 µM), without a hit: top-dose activity change, negative = inhibition, usual class: inhibitors | 330,000 compounds, 2.3% hits | AID 504467; further: on the % scale 0 is the no-effect control and ±100 the full control effect; nearly all actives have a fitted effect of over 55% in size
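Cells (2,000 per well) received 5-fluorouridine plus test compound or DMSO and were incubated 16 hr at 37 °C, 5% CO2. Luciferase activity was read by luminescence 30 min after ONE-Glo addition; signal suppression marked inhibition of damage-induced ELG1 function.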
Nrf2 block – Nrf2 pathway inhibition | A549 ARE-Fluc reporter, luciferase luminescence, 18-24 h | Potency, µM (titrated, usually from 46 µM), for inactives: at the highest dose activity change, negative = inhibition, actives largely listed as inhibitors | 360,000 compounds, 2.1% hits; further: on the % scale 0 is the no-effect control and ±100 the full control effect; nearly all actives have a fitted effect of over 60% in size
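Nrf2 function is reported as luminescence of an ARE-controlled luciferase in A549 cells. Compounds were tested at several concentrations, and a CellTiter-Fluor read on the same wells flagged cytotoxicity.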
A549 tox-1 – A549 cytotoxicity, counter-screen for Nrf2 inhibitors. A549 ARE-Fluc cells, CellTiter-Fluor viability, 18-24 h. 390,000 compounds, 0.16% hits. Potency, µM (highest dose often 46 µM), without a hit: at the highest dose activity change, negative = cytotoxicity, actives largely listed as inhibitors; further: on the % scale 0 is the no-effect control and ±100 the full control effect
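A549 ARE_Fluc cells in 5% FBS OPTI-MEM were exposed to compounds in concentration-response for 18-24 h at 37 deg C. Viability was read by CellTiter-Fluor fluorescence (Ex 405/Em 525) after 30 min, before the luciferase read.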
FLuc enzyme inh – blocks purified firefly luciferase in Nrf2 counterscreen. shares compounds with Nrf2 block. purified firefly luciferase, luminescence inhibition. Potency, µM (doses to about 57.5 µM), for inactives: top-dose activity change, negative = inhibition, most hits filed as inhibitors. 1,400 compounds, 4% hits; further: on the % scale 0 is the no-effect control and ±100 the full control effect; nearly all actives have a fitted effect of over 65% in size
A549 tox-2 – A549 cytotoxicity, Nrf2 inhibitor counterscreen. shares compounds with Nrf2 block. A549 ARE-Fluc cells, cytotoxicity counterscreen. Potency, µM (highest dose often 46.1 µM), for the others: top-dose activity change, negative = cytotoxicity, actives largely listed as inhibitors. 1,400 compounds, 2% hits. AID 720523;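 further: cells exposed to compounds for 18 to 24 hours; on the % scale 0 is the no-effect control and ±100 the full control effect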
Nrf2 ARE inh – confirmation of Nrf2 inhibitors in A549 ARE reporter cells; A549 ARE-firefly luciferase reporter, luminescence; shares compounds with Nrf2 block; Potency, µM (top dose mostly 46.1 µM), inactives show at the highest dose activity change, negative = inhibition, most hits filed as inhibitors; 1,400 compounds, 74% hits; further: on the % scale 0 is the no-effect control and ±100 the full control effect; nearly all actives have a fitted effect of over 65% in size
* = called active by the depositor; ? = inconclusive; nt = no result given; ! = not active in a repeat. Compounds with a hit are over-represented: about 3.8% of the library has one in this group of screens. The call rests on the fitted dose curve; in most records, active means well fitted curve in the direction sought with a large enough effect; inconclusive means small, poorly fitted or top-dose-only effect, or another doubt; inactive means no such curve, though single readings can be large; an effect the other way counts as inactive or inconclusive. Potency means the concentration at half of the fitted maximal effect.

SMILES	IDH1 R132H inh	Nrf2 ARE act	ELG1 repair inh	Nrf2 block	A549 tox-1	FLuc enzyme inh	A549 tox-2	Nrf2 ARE inh
COCC(C)n1c(-c2ccc3c(c2)NC(=O)CO3)csc1=Nc1ccc(OC(F)F)cc1 (stereo not drawn)	0.2%	11.5%	?	10.3µM*	?	0.1%	-26.2%	9.2µM*
C=CCn1c(SCc2c(C)noc2C)nc2sc3c(c2c1=O)CCCC3	4.3%	-0.7%	18.4µM*	9.2µM*	?	-1.0%	-14.5%	?
C[C@H]1C[C@@H]2[C@H]([C@@H](O)C[C@@]3(C)[C@H]2CC[C@]3(O)C(=O)CO)[C@@]2(C)C=CC(=O)C=C12	1.9%	-0.7%	22.6%	0.0259µM*	-3.1%	0.4%	-3.0%	0.0326µM*
CCCCn1c(N)c(N(CC(C)C)C(=O)CSc2nnc(C)n2-c2ccccc2)c(=O)[nH]c1=O	4.5%	-0.2%	nt	-13.2%	2.6%	nt	nt	nt
Cc1cc(Cl)c(S(=O)(=O)N2CCCC2)cc1OCC(=O)NC1CCCCC1	-1.2%	-0.5%	13µM*	7.31µM*	nt	0.2%	-17.9%	nt
C=C(c1ccc2ccccc2n1)c1cccs1	nt	nt	nt	nt	nt	-5.6%	-29.7%	?
O=C(Nc1cccnc1)c1ccc(Cl)c(Cl)c1	17.9%	3.3%	?	14.6%	-7.9%	nt	nt	nt
CNC(=S)N/N=C1\CC(c2ccccc2)Oc2ccccc21 (stereo not drawn)	6.3%	6.0%	23.7%	-28.2%	0.2%	nt	nt	nt
CC(C)Oc1ccc(CNC(=O)Nc2ccc3c(c2)N(C)C(=O)c2ccccc2S3)cc1	-9.1%	-0.6%	nt	?	2.0%	nt	nt	nt
CCOC(=O)c1c(NC(=O)Cn2c(C)nc3ccccc32)sc2c1CCC2	-2.5%	-0.2%	?	5.8µM*	-3.9%	0.9%	-10.1%	?
Cc1ccnc(NC(=O)c2cccc(S(=O)(=O)N3CCN(c4ccccc4)CC3)c2)c1	4.7%	-0.7%	?	?	-1.3%	nt	nt	nt
COc1ccc(N(C(=O)Cc2cccs2)C(C(=O)NC2CCCC2)c2ccncc2)cc1 (stereo not drawn)	-1.9%	0.4%	-9.7%	?	-12.7%	nt	nt	nt
CNC(=S)Nc1ccc(N2CCN(c3ccc(C(F)(F)F)cn3)CC2)nc1	-11.0%	1.5%	?	4.11µM*	0.1%	-0.3%	-4.0%	6.51µM*
CO/N=C/c1ccc(N2CCN(C(=O)c3ccc(Cl)cc3Cl)CC2)c([N+](=O)[O-])c1	0.0%	-0.1%	-24.7%	6.51µM*	-28.1%	-0.8%	-22.3%	11.6µM*
CCCCn1c(CN(Cc2ccccc2)Cc2ccccc2)nc2c1c(=O)n(C)c(=O)n2C	0.1%	7.1%	nt	6.2%	1.8%	nt	nt	nt
S=C(NN=Cc1ccccn1)N(Cc1ccccn1)Cc1ccccn1	5.7%	8.9%	nt	?	-25.0%	?	?	2.31µM*
CC(C)(C)c1ccc(-n2ncc3c2CCCC3NC(=O)CCC2=NNC(=O)CC2)cc1 (stereo not drawn)	-8.5%	4.5%	nt	nt	nt	nt	nt	nt
CC(C)CC[n+]1ccccc1/C=C/c1ccc(N(C)C)cc1	-10.5%	2.8%	?	7.31µM*	?	2.2%	?	5.8µM*
CCCCCCCn1c2c(c(=N)c3ccccc31)CCC2	17.8%	0.4%	4.11µM*	2.31µM*	?	2.7%	?	1.46µM*
COc1cc(OC)cc(-c2cc3nc(C)c(CCC(=O)Nc4ccc(C(C)=O)cc4)c(C)n3n2)c1	-2.8%	-3.3%	nt	4.11µM*	-10.2%	-12.4%	-4.7%	18.4µM*
CC1CCN(Cc2nnnn2CCCC(=O)NCCc2cnn(C)c2)CC1	0.4%	-0.3%	6.1%	11.0%	-4.4%	nt	nt	nt
Cc1ncc(CO)c2c1Oc1nc(-c3ccccc3)nc(SCC(=O)Nc3cccc(O)c3)c1C2	0.8%	-0.1%	?	1.84µM*	?	-2.2%	-14.4%	5.8µM*
Cc1ccc(CNC(=O)Cn2c3ncccc3c(=O)n2-c2ccc(C)cc2)cc1	1.2%	3.7%	nt	?	5.5%	nt	nt	nt
Cc1cccc(N2CCN(C(=O)CN3CCSc4ccccc43)CC2C)c1 (stereo not drawn)	-5.9%	-0.1%	nt	nt	-4.8%	nt	nt	nt
COC(=O)C1=C[C@@H](C(=O)OC)C2C3=C(C(=O)[C@]2(CC(C)C)NC(=O)c2ccccc2)[C@H](C)n2c(=O)n(-c4ccccc4)c(=O)n2[C@@H]3C1 (stereo partly drawn)	nt	nt	nt	5.4%	-7.4%	nt	nt	nt
SMILES	IDH1 R132H inh	Nrf2 ARE act	ELG1 repair inh	Nrf2 block	A549 tox-1	FLuc enzyme inh	A549 tox-2	Nrf2 ARE inh
CO[C@H]1/C=C/O[C@@]2(C)Oc3c(C)c(O)c4c(O)c(c(C=NN5CCN(C)CC5)c(O)c4c3C2=O)NC(=O)/C(C)=C\C=C\[C@H](C)[C@H](O)[C@@H](C)[C@@H](O)[C@@H](C)[C@H](OC(C)=O)[C@@H]1C	0.2%	0.3%	-10.7%	4.11µM*	?	-9.8%	?	4.61µM*
CCOc1ccc(-c2cnc(NCc3ccc(OC)cc3OC)n2C)cc1	-1.4%	-1.0%	nt	-16.7%	1.3%	nt	nt	nt
CCN(CC)C(=O)c1ccc2nc3ccccc3nc2c1	1.8%	1.6%	?	1.46µM*	?	?	?	nt
Cc1ccc2nc3c(nc2c1C)CCCC3	0.1%	0.1%	24.6%	0.9%	2.7%	nt	nt	nt
COc1ccc(NC(=O)c2ccc(Cl)c(S(=O)(=O)N3CC(C)OC(C)C3)c2)cn1 (stereo not drawn)	3.0%	3.2%	?	2.59µM*	-5.0%	1.0%	-7.5%	7.31µM*
CC(=O)Oc1ccccc1N(C(C)=O)S(=O)(=O)c1ccc2ccccc2c1	7.5%	0.6%	-0.1%	-1.2%	12.5%	nt	nt	nt
Cn1nc(C(=O)NC2CCCN(Cc3ccccc3F)C2)c2ccccc2c1=O (stereo not drawn)	3.7%	2.5%	-10.1%	-15.5%	-17.9%	nt	nt	nt
Cc1ccc(-c2cc3cccc[n+]3cc2-c2ccc(C)cc2)cc1	1.7%	3.3%	?	3.26µM*	-16.9%	0.9%	-11.7%	2.59µM*
C/C(=N\NC(=O)c1cc(-c2cccc([N+](=O)[O-])c2)n[nH]1)c1ccccc1O	4.2%	-1.2%	-23.8%	9.2µM*	?	-13.5%	-3.2%	?

Bioassay records (PubChem)
